For eleven compounds, growth results are on record in PubChem BioAssay (NCI).

Assay in all cases: NCI-60 one-dose screen, 48 h (100 = growth as untreated, 0 = no growth, -100 = all killed)
One assay has as its system NCI-H226 lung. As to conditions: 10 µM unless noted.
In another assay the test system is HOP-62 NSCLC. As to conditions: 10 µM unless noted.
Another assay deals with NCI-H522 lung. As to conditions: 10 µM unless noted.
The test system of another assay is K-562 leukemia. The settings on record: 10 µM unless noted.
The subject of a further assay is SF-295 CNS. The settings on record: 10 µM unless noted.
The test system of a further assay is HCT-15 colon. The settings on record: 10 µM.
The subject of a further assay is SNB-19 CNS. The settings on record: 10 µM unless noted.
The next assay has as its system SK-MEL-5 melanoma. As to conditions: 10 µM unless noted.
The next assay concerns LOX IMVI melanoma. As to conditions: 10 µM unless noted.
Another assay has as its system EKVX NSCLC. The settings on record: 10 µM unless noted.
A further assay relates to MOLT-4 leukemia. As to conditions: 10 µM.
Another assay relates to SR leukemia. As to conditions: 10 µM.
The test system of the next assay is RPMI-8226 leukemia. As to conditions: 10 µM unless noted.
For a further assay, the system named is IGROV1 ovarian. The settings on record: 10 µM.
Another assay deals with HCC-2998 colon. As to conditions: 10 µM unless noted.
The test system of a further assay is NCI-H322M lung. The settings on record: 10 µM unless noted.
Another assay relates to HOP-92 NSCLC. The settings on record: 10 µM unless noted.
In the next assay the test system is TK-10 renal. The settings on record: 10 µM unless noted.
Another assay concerns CCRF-CEM leukemia. As to conditions: 10 µM unless noted.

The panel holds about 83,000 compounds, 20% with a hit somewhere; the sample as a whole holds those more often.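 Single-dose data. Exposure time 48 hours. Values below 10 considered active.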 A number with no mark means an inactive call. Active and inactive are the calls of the source.

As for `CC(=O)[O][Hg][CH2]C1(C)COC(C)([CH2][Hg][O]C(C)=O)CO1` (stereo unspecified), the growth with NCI-H226 lung is 86.7%; in the assay with HOP-62 NSCLC, 120%; with NCI-H522 lung it was -58.9% (active); in the assay with K-562 leukemia, -30.8% (active); with SF-295 CNS, 69.2%; in the assay on HCT-15 colon, -94% (active). The growth in the assay on SNB-19 CNS is 71.1%; in the assay with SK-MEL-5 melanoma, -35.9% (active); in the assay with LOX IMVI melanoma, -98.4% (active); with EKVX NSCLC, 57.9%; in the assay with MOLT-4 leukemia it was -19.9% (active); in the assay with SR leukemia, 9.98% (active). The growth is 26% in the assay on RPMI-8226 leukemia, -81% (active) in the assay on IGROV1 ovarian and 4.37% (active) in the assay on HCC-2998 colon.
In the case of `N#Cc1ncc(/N=C/c2ccc(N(CCCl)CCCl)cc2)s1`, the growth with NCI-H322M lung was 121%; in the assay with HOP-62 NSCLC, 96.1%; in the assay on HOP-92 NSCLC, 78.5%; in the assay on K-562 leukemia it was 37.6%; in the assay with SF-295 CNS, 58.4%; in the assay on HCT-15 colon, 50.6%. For the same compound, the growth is 89% with SNB-19 CNS; 88.4% with SK-MEL-5 melanoma; 61.3% with LOX IMVI melanoma; 91.2% with EKVX NSCLC; 92.8% with TK-10 renal; 56.2% with CCRF-CEM leukemia. The growth was 42.7% with MOLT-4 leukemia, 12.7% in the assay on SR leukemia and 96.8% in the assay on HCC-2998 colon.
Regarding `N#C[Se]CCCNS(=O)(=O)C1CC2C=CC1C2` (stereo unspecified), the growth in the assay on NCI-H322M lung is -19.9% (active); in the assay on HOP-62 NSCLC, -71.6% (active); in the assay with HOP-92 NSCLC it was -73.1% (active); with K-562 leukemia it was 5.87% (active); in the assay with SF-295 CNS, -80.7% (active); with HCT-15 colon it was -1.27% (active). Also, the growth in the assay on SNB-19 CNS was -42.3% (active); with SK-MEL-5 melanoma, -70.8% (active); in the assay with LOX IMVI melanoma, -76.8% (active); in the assay with EKVX NSCLC it was -96% (active); in the assay on TK-10 renal, -66.4% (active); in the assay with CCRF-CEM leukemia, 17.4%. The growth with MOLT-4 leukemia was 5.9% (active); with SR leukemia, 7.66% (active); with IGROV1 ovarian it was -52.5% (active); in the assay with HCC-2998 colon, 4.61% (active).
As for `C/C1=C/C(=O)O[C@@H]2C[C@@H](CC[C@H](C)/C=C\C=C\CC1)O[C@@](OCCc1ccccc1)([C@@H]1CSC(=O)N1)C2`, the growth in the assay with NCI-H322M lung was 27.8%; in the assay on HOP-62 NSCLC, -15.8% (active); in the assay with HOP-92 NSCLC it was -58.9% (active); in the assay on K-562 leukemia, 36.3%; in the assay with SF-295 CNS, 17.7%; in the assay on SNB-19 CNS, 21.5%. The growth was -21.2% (active) in the assay with SK-MEL-5 melanoma; 4.46% (active) with LOX IMVI melanoma; 1.32% (active) with EKVX NSCLC; -68.1% (active) in the assay with TK-10 renal; 21.2% with CCRF-CEM leukemia; 61.4% in the assay on MOLT-4 leukemia. Moreover, the growth was 46.7% in the assay with RPMI-8226 leukemia, -55.8% (active) with IGROV1 ovarian and 55.9% with HCC-2998 colon.
For the compound `OC1CCCCC1N1CCC(c2ccccc2)CC1` (stereo unspecified), the growth in the assay on NCI-H226 lung was 114%; with SF-295 CNS, 98.5%; in the assay on HCT-15 colon, 110%; with SNB-19 CNS, 117%; in the assay on SK-MEL-5 melanoma, 106%; with LOX IMVI melanoma it was 99.4%. Besides, the growth was 104% in the assay with EKVX NSCLC; 99.2% in the assay on CCRF-CEM leukemia; 79.9% in the assay on MOLT-4 leukemia; 107% in the assay with RPMI-8226 leukemia; 112% with IGROV1 ovarian; 93.2% with HCC-2998 colon.
For the compound `N#CC(C#N)=Cc1ccc2ccccc2c1`, the growth is 106% in the assay on NCI-H226 lung; 113% with HOP-62 NSCLC; 95.1% in the assay with HOP-92 NSCLC; 96.7% in the assay on NCI-H522 lung; 102% in the assay on K-562 leukemia; 111% in the assay with SF-295 CNS. For the same compound, the growth is 111% in the assay with HCT-15 colon; 106% in the assay with SNB-19 CNS; 101% in the assay on SK-MEL-5 melanoma; 84% in the assay with LOX IMVI melanoma; 121% with EKVX NSCLC; 111% in the assay on TK-10 renal. Besides, the growth with CCRF-CEM leukemia is 93.3%; in the assay on MOLT-4 leukemia it was 107%; in the assay on RPMI-8226 leukemia, 90.3%.
As for `CC1([N+](=O)[O-])COP(=O)(Nc2ccc(F)cc2)OC1` (stereo unspecified), the growth in the assay on NCI-H226 lung was 101%; in the assay with HOP-92 NSCLC it was 118%; with K-562 leukemia it was 103%; with SF-295 CNS, 106%; with HCT-15 colon it was 104%; in the assay with SNB-19 CNS, 107%. Moreover, the growth in the assay on EKVX NSCLC was 115%; in the assay on TK-10 renal, 95.1%; in the assay with MOLT-4 leukemia, 83%; with SR leukemia, 84.2%; in the assay on IGROV1 ovarian, 103%; in the assay on HCC-2998 colon it was 99.5%.
As to `COc1cc(CNCCc2ccc(Cl)cc2)cc(OC)c1O`, the growth is 78.9% in the assay with NCI-H322M lung; 83.3% in the assay on HOP-62 NSCLC; 60.6% in the assay on HOP-92 NSCLC; 21.7% in the assay on K-562 leukemia; 54.8% in the assay on HCT-15 colon; 75.6% in the assay on SNB-19 CNS. Also, the growth was 72.8% in the assay with SK-MEL-5 melanoma; 46.9% in the assay on CCRF-CEM leukemia; 37.3% with MOLT-4 leukemia; 14.5% with SR leukemia; 42.4% in the assay with RPMI-8226 leukemia; 81.3% in the assay with IGROV1 ovarian. For the same compound, in the assay with HCC-2998 colon, the growth is 83.2%.
On to `Cn1cnnc1[S-].[Au+].c1ccc([PH+](c2ccccc2)c2ccccc2)cc1`, for which the growth was 89% with NCI-H322M lung; 25.1% with HOP-62 NSCLC; -58.1% (active) in the assay with HOP-92 NSCLC; -75% (active) with NCI-H522 lung; 1.84% (active) in the assay on K-562 leukemia; 78.8% with SF-295 CNS. Moreover, the growth is -67.4% (active) in the assay with HCT-15 colon; 11.4% with SNB-19 CNS; -48.6% (active) with LOX IMVI melanoma; 60.7% in the assay on EKVX NSCLC; -44.5% (active) with TK-10 renal; 1.22% (active) with CCRF-CEM leukemia. The growth in the assay on MOLT-4 leukemia is -9.25% (active); in the assay with RPMI-8226 leukemia, -3.32% (active); with IGROV1 ovarian, -1.4% (active); in the assay with HCC-2998 colon it was 48.3%.
Turning to `COc1ccc(CN2CCN(Cc3ccccc3)CC2)c(O)c1`, the growth in the assay on NCI-H322M lung is 92.3%; in the assay with HOP-62 NSCLC, 93.4%; in the assay with HOP-92 NSCLC it was 87.9%; in the assay on K-562 leukemia it was 74.3%; with SF-295 CNS it was 99.8%; in the assay on HCT-15 colon, 99.2%. In addition, the growth in the assay on SNB-19 CNS is 104%; in the assay on SK-MEL-5 melanoma, 87.9%; in the assay on TK-10 renal it was 100%; in the assay with CCRF-CEM leukemia it was 87.1%; in the assay with SR leukemia, 73.5%; with RPMI-8226 leukemia it was 77.1%. The growth in the assay on IGROV1 ovarian is 91.3%; in the assay with HCC-2998 colon, 89.4%.
For `CC(=O)O[C@@H]1C2=C(C)C3(CC3)[C@@](C)(O)C(=O)C2=C[C@@]1(C)CO`, the growth in the assay with NCI-H322M lung was -5.44% (active); with HOP-62 NSCLC it was -10.1% (active); with HOP-92 NSCLC it was -21.1% (active); in the assay with NCI-H522 lung, -36.6% (active); with K-562 leukemia it was 1.92% (active); in the assay with SF-295 CNS it was -3.92% (active). The growth in the assay with HCT-15 colon is 0.741% (active); in the assay with SNB-19 CNS it was 7.37% (active); in the assay on LOX IMVI melanoma, -25.2% (active); in the assay on EKVX NSCLC, 13.6%; in the assay with MOLT-4 leukemia, 5.2% (active); with SR leukemia, 4.56% (active). Moreover, the growth in the assay with RPMI-8226 leukemia was -18.8% (active).
